LRH-1 inv ag: NR5A2 inverse agonism in reporter assay; O00482; HEK293T StAR-luciferase reporter, LRH-1 transfected, 24 h; inhibition, % at 3.6 µM; actives 0.13% (n = 360,000); AID 602396;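 active means inhibition above the mean inhibition of all tested compounds plus 3 SD, cut at about 73% in these data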;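 further: 0% = DMSO wells and 100% = reporter-only cells lacking LRH-1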
NCOA1 inh: inhibits human SRC1 coactivator; HEK293 GAL4-SRC1 luciferase reporter, luminescence; inhibition, % at 3.6 µM; actives 0.12% (n = 360,000);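 active means inhibition above the campaign mean plus 3 SD, with each screening campaign given its own cutoff, cut at about 60% in these data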;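 further: 0% = DMSO treated cells and 100% = gossypol at 36 µM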
NR2F2 inh: blocks human COUP-TFII nuclear receptor; P24468; HEK293T NGFI-A luciferase reporter, luminescence; actives 0.7% (n = 370,000); inhibition, % at 8.6 µM; AID 686940;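 active means inhibition above a per-plate cutoff, mean inhibition of test wells between control levels plus 3 SD, cut at about 38% in these data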;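 further: cells cotransfected with COUP-TFII expression vector driving the NGFI-A reporter; 0% = median of COUP-TF2 test wells and 100% = reporter-only cells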
NCOA2 inhibitor: inhibits human steroid receptor coactivator 2; Q15596; AID 651957; inhibition, % at 9 µM; actives 0.17% (n = 370,000); HEK293 GAL4-SRC2 luciferase reporter, luminescence;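 active means inhibition above the mean inhibition of all tested compounds plus 3 SD, set per campaign, cut at about 52% in these data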;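 further: 0% = DMSO treated cells and 100% = cells given Gossypol at 36 µM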
Target sequence (Q15596 whole entry, looked up, the tested form may be a part): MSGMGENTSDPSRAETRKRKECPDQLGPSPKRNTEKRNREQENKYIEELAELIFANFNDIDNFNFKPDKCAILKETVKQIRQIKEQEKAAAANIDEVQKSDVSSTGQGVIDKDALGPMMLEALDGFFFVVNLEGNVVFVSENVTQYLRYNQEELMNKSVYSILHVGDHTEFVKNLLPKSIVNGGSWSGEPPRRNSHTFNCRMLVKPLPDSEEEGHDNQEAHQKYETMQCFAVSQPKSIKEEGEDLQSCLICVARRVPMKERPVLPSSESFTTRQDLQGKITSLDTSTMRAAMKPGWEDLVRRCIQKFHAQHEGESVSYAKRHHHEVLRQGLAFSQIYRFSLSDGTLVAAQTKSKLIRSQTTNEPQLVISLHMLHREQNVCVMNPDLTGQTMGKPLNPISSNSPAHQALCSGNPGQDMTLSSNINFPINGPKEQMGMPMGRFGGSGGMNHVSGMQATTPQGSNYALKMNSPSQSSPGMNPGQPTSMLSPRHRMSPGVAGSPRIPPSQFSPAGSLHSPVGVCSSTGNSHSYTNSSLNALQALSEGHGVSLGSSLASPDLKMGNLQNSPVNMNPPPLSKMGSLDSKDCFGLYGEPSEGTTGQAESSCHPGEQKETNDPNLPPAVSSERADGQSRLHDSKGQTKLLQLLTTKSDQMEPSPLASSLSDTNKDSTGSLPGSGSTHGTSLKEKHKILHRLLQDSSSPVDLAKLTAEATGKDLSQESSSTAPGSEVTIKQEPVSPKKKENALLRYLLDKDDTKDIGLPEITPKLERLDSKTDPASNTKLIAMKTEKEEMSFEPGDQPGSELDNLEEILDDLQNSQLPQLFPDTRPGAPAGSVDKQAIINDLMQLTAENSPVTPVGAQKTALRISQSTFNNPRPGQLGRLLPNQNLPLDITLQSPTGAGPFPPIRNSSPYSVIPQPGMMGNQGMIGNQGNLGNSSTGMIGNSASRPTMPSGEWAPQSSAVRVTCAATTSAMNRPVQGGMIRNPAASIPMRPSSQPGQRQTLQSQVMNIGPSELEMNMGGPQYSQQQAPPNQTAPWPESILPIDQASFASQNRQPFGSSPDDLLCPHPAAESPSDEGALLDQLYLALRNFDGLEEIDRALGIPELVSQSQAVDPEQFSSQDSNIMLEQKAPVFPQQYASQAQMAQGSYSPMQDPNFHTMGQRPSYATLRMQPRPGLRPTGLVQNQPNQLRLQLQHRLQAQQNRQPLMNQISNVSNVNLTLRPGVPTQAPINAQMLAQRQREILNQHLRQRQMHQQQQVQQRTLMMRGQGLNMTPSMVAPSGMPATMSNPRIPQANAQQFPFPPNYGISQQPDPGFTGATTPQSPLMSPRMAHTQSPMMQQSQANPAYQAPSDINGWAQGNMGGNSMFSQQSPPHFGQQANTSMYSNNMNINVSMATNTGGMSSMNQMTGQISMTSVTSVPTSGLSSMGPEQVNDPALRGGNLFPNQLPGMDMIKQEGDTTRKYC
NCOA3 inh: human NCOA3 inhibition | Q9Y6Q9 | HEK293 GAL4-SRC3 luciferase reporter, luminescence | inhibition, % at 3.6 µM | actives 0.17% (n = 360,000) | AID 588352;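 active means inhibition above a per-campaign cutoff, the mean of all compounds plus 3 SD, cut at about 60% in these data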;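 further: 0% = DMSO-treated cells and 100% = gossypol-treated cells at 36 µM; higher means less SRC3-driven luciferase light from the GAL4 reporter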
Gal4-VP16 ctr: VP16 inhibition counter-screen for COUP-TFII; actives 25% (n = 2,500); inhibition, % at 8.5 µM; shares compounds with NR2F2 inh; HEK293 Gal4-VP16 luciferase reporter, luminescence; in the data active means inhibition above about 13%
COUP-TFII conf: confirmation of human COUP-TFII (NR2F2) inhibitors. shares compounds with NR2F2 inh. HEK293 NGFI-A luciferase reporter, luminescence. inhibition, % at 8.5 µM. actives 45% (n = 2,500);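 active means mean inhibition over three repeats above a set limit taken from the earlier primary screen, cut at about 38% in these data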;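 further: 100% = cells given the luciferase reporter alone without the COUP-TF2 vector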
The depositor's hits bear a star; . = no result shown. A selection: hits, their analogues and other compounds. The true share with any hit is near 0.84%.

SMILES	LRH-1 inv ag	NCOA1 inh	NR2F2 inh	NCOA2 inhibitor	NCOA3 inh	Gal4-VP16 ctr	COUP-TFII conf
COc1ccc(CCN(C)C(=O)COc2ccc(C(=O)c3ccccc3)cc2)cc1OC	22	-1	5	3	14	.	.
COc1cc(OC)cc(C(=O)O/N=C(\N)c2ccccn2)c1	-74	-77	-48	-64	-73	.	.
O=C(Nc1ccc(S(=O)(=O)N2CCCC2)cc1)c1ccc(CN2CCc3ccccc3C2)cc1	60	32	77*	10	53	0	71*
Cn1c(=O)c2[nH]c(CCCCCc3nc4ccccc4[nH]3)nc2n(C)c1=O	7	-25	-4	4	-16	.	.
C[C@@H]1ON(C)[C@H]2C[C@H]3c4cc(N5CCCCC5)ccc4CCN3C[C@@H]12	.	.	2	2	.	.	.
COc1ccc(-c2coc3c(C(=O)NCC4CCOCC4)cccc23)c(C)c1	31	8	42*	12	8	-3	17
Nc1[nH]c(C(=O)c2ccccc2)c(-c2ccccn2)c1C(=O)c1c[nH]c2ccc(F)cc12	.	.	5	-33	.	.	.
Cc1ccc(Nc2nc(-c3ccc(S(=O)(=O)N4CCOCC4)cc3)cs2)cc1	21	11	38*	9	9	0	18
COCCn1c(C)cc(C2=NNC(=NC3CC3)SC2)c1C	87*	89*	94*	86*	91*	89*	109*
Cc1cnc(C=NNC(N)=S)c2cccc(N)c12	1	-4	-7	-3	-5	.	.
CCC(=NC(C)c1ccccc1)c1c(O)n(C)c(=O)n(C)c1=O (centres undefined)	19	13	56*	22	27	-1	29
COc1ccc(/C=C/c2cc(-c3ccc(C)cc3)o[n+]2C)cc1	94*	55	67*	13	71*	37*	66*
COc1cc(CCC(=O)OCC(=O)Nc2sccc2C(N)=O)cc(OC)c1OC	0	6	39*	8	-20	-4	21
COc1ccc(N(C(C)C(=O)N2CCCC2)S(C)(=O)=O)cc1 (centres undefined)	0	5	-8	11	-12	.	.
Cc1ccnc(Nc2nc(-c3sc(C)nc3C)cs2)c1	-79	-33	70*	19	-16	-139	44*
Cc1ccc(NC(=O)CCS(=O)(=O)c2cccc3nonc23)c(Br)c1	13	-2	2	-17	2	.	.
O=C(c1ccccc1F)N1CCN(S(=O)(=O)c2ccc3c(c2)OCCO3)CC1	-9	12	42*	40	5	-13	13
Cc1cc(C)c(O)c(C(=O)CC2CC(=O)NC(=O)C2)c1	.	.	75*	31	.	-16	51*
CN(C)c1ccc(CCc2ccc(N)cc2)cc1	10	-4	59*	45	15	40*	19
O=C(Cn1cnc2ccccc2c1=O)Nc1ccc2c(c1)OCO2	-30	-54	-25	-24	-43	.	.
O=C(CSc1ncccc1C(=O)O)Nc1ccc2c(c1)OCCO2	50	15	55*	48	19	-6	-4
CCCCCN1C=CC(=C2C(=O)c3ccccc3C2=O)C=C1	24	53	70*	83*	61	48*	73*
Cc1cc(O)c(C(=O)/C=C/c2cccc([N+](=O)[O-])c2)c(=O)o1	19	-6	-5	-37	5	.	.
COc1ccc2c(c1)[C@@H](NC(=O)c1ccncc1)[C@@H]1Cc3ccccc3[C@H]21	.	.	-3	3	.	.	.
S=C(Nc1ccc(Nc2ccccc2)cc1)Nc1ccccn1	8	-21	39*	-24	18	-30	16
SMILES	LRH-1 inv ag	NCOA1 inh	NR2F2 inh	NCOA2 inhibitor	NCOA3 inh	Gal4-VP16 ctr	COUP-TFII conf
COC(=O)CCCNC(=O)CCc1nnc(-c2ccc(-c3ccccc3)cc2)o1	-23	-10	52*	57*	-14	12	11
COc1cccc(CN(C)C(=O)c2cc(COc3ccc(-n4cncn4)cc3)on2)c1	-8	14	38*	14	26	-4	-1
CN(CCOc1ccc(Cl)cc1)C(=O)c1cccc(S(=O)(=O)N2CCN(c3ccc(F)cc3)CC2)c1	42	24	.	.	33	.	.
COC(=O)c1c(-c2ccc(OC)cc2)c2c(c3c4cc(F)ccc4n(S(=O)(=O)c4ccc(C)cc4)c13)C(=O)N(C)C2	.	.	2	-25	.	.	.
Cc1nn(-c2ccccc2Cl)c(Cl)c1/C=N/Nc1nc2ccccc2s1	41	67*	86*	81*	79*	88*	102*
c1ccc(-c2ccc(CNc3nc(-c4ccccn4)nnc3-c3ccccc3)cc2)cc1	.	.	55*	.	.	-2	18
COc1ccc(C(=O)Nc2ccc(Cl)c(S(=O)(=O)N3CCOCC3)c2)cc1	21	31	59*	20	20	-6	25
CC(C)(C)c1ccc(-c2noc(CCC(=O)Nc3cccnc3)n2)cc1	37	21	78*	80*	41	59*	77*
COc1ccc(C(=O)NCC2CCN(C(=O)C(=O)c3cccs3)CC2)c(OC)c1	.	.	2	14	.	.	.
CN(CC(=O)Nc1ccccc1Cl)C(=O)c1cccc(S(=O)(=O)N2CCN(Cc3ccccc3)CC2)c1	21	4	48*	10	24	1	35
c1cc(-c2cnc3cccnn23)c2cccnc2c1	25	63*	46*	66*	58	4	26
O=S1(=O)C=CCN1Cc1cn(Cc2cccc(C(F)(F)F)c2)nn1	.	.	-24	8	.	.	.
COc1ccc(-c2c[n+]3c(n2-c2ccccc2)SCC3)cc1	25	26	57*	14	39	10	29
COc1ccc(NC(=S)c2ccc3ccccc3n2)cc1	-16	-45	.	.	-34	.	.
Cc1ccc(S(=O)(=O)NCc2ccccn2)c(C)c1C	11	-4	-4	6	8	.	.
Cc1cc(C)c(NC(=O)c2ccc3c(c2)NC(=O)C(C)S3)c(C)c1 (centres undefined)	11	5	5	17	-1	.	.
O=C(CC1CCCC1)N[C@@H](Cc1cccnc1)C(=O)N1CCC[C@H]1C(=O)NC1CCCC1	.	.	13	-1	.	.	.
CCCCCCCCn1c2c(c(=N)c3ccccc31)CCC2	84*	24	90*	20	78*	13*	73*
CN(C(=O)COc1ccccc1C(=O)NCCOc1ccccc1)c1ccccc1	50	51	56*	46	77*	-6	25
COCc1cc(N2CCNC[C@@H]2C)ccc1N1C[C@@H](C)O[C@@H](C)C1	.	.	-12	-4	.	.	.
CC(C)C(=O)N1CCN(c2nc3ccc(Cl)cc3s2)CC1	-78	-71	-4	-24	-34	.	.
